# This is a sample that favours compounds with a hit; in the whole collection about 8% have one here.
# HCV inh: HCV inhibition | Huh7.5.1 HCVcc-Cre infection, luciferase reporter, 44 h | Potency, µM (series often up to 41.8 µM), hits mostly inhibitors | 340,000 tested, 3.4% active | AID 651820; active = well fitted inhibition curve with a large enough effect; inconclusive = small, poorly fitted or top-dose-only effect, or another doubt; inactive = no such curve, though single readings can be large or run the other way
#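 Antiviral activity was scored by luciferase reporter output from cells infected with HCVcc-Cre (~0.5 moi) in presence of compound, 44 h infection period, cells seeded 1,000/well 4 h prior.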
# FMDV antiviral: foot and mouth disease virus antiviral activity; Potency, µM (highest dose often 57.9 µM), actives largely listed as inhibitors; FMDV antiviral cell-based qHTS; AID 1159524; 410,000 tested, 1.2% active; calls by dose curve; tested in HEK293T cells; also: read-out not given here; nearly all actives have a fitted effect of over 45% in size
# LASV entry inh: blocks Lassa virus binding to or entry into cells. Lassa virus pseudotype entry inhibition, cell reporter. Potency, µM (titrated, usually from 37.9 µM), actives largely listed as inhibitors. 300,000 tested, 1.2% active. AID 540256; calls by dose curve; tested in HEK293 cells; also: nearly all actives have a fitted effect of over 50% in size
# SARS PLP yeast: inhibitors of SARS-CoV papain-like protease in yeast; S. cerevisiae expressing SARS-CoV PLpro, growth rescue; Potency, µM (top dose mostly 32.9 µM), usual class: activators; 330,000 tested, 0.19% active; calls by dose curve; also: nearly all actives have a fitted effect of over 55% in size
# HCMV inh: inhibitors of human cytomegalovirus; HFF cells, HCMV-luciferase reporter, 72 h; hits give low values; activity change, negative = inhibition, % at 57.5 µM; 410,000 tested, 4.5% active; AID 1259415; in the data active = activity change below about -60%; inconclusive = no clear call, values can overlap the other calls; inactive = above about -39%
#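 Screen run at 2 compound doses on HFFs infected with reporter HCMV, MOI 1 PFU/cell. Luciferase activity from cell lysates at 72 h post infection gave inhibition relative to buffer-only and Salinomycin wells.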
# MARV entry inh: inhibitors of Marburg virus binding or cell entry | 300,000 tested, 1.8% active | Potency, µM (titrated, usually from 37.8 µM), hits mostly inhibitors | Marburg virus pseudotyped entry inhibition, cell reporter; calls by dose curve; tested in HEK293 cells
# Numbers stand for hits; 0 = inactive; ? = inconclusive; - = no result shown; ! = a repeat was not active; [ ] = remark or other dose.
SMILES,HCV inh,FMDV antiviral,LASV entry inh,SARS PLP yeast,HCMV inh,MARV entry inh
CCC1C(=NO)C(CC)C(c2ccccc2)NC1c1ccccc1 (stereo unspecified),?,?,?,0,-100.7,?
COc1ccc(OC)c(NC(=O)Cc2c(C)n(C(=O)c3ccc(Cl)cc3)c3ccc(OC)cc23)c1,-,?,?,-,-71,0
O=S(=O)(c1ccc(N2CCOCC2)cc1)N1CCOCC1,0,0,0,-,0,0
CC[C@]12c3[nH]c4ccc(Cl)cc4c3CCN1C(=O)[C@@H](CC(=O)NC/C=C(\C)CCC=C(C)C)C[C@@H]2C(=O)N1CCN(C(=O)c2ccco2)CC1,11.2µM,?,-,0,?,0
CC[C@@]1(O)C(=O)OCc2c1cc1n(c2=O)Cc2cc3c(NC(=O)CN)cccc3nc2-1,0,0,0,0,-98.5,?
O=S(=O)(c1cnc[nH]1)N1CCc2ccccc21,0,0,0,?,0,0
Cc1ccc(C)c(NC(=O)c2ccc3nc(CCc4ccccc4)oc3c2)c1,-,0,0,-,0,-
O=C(Nc1ccc(N2CCN(C(=O)c3ccccc3F)CC2)cc1)c1cncc(Br)c1,?,32µM,?,?,-90,?
COc1ccc(OC(C)C(=O)Nc2ccc([N+](=O)[O-])cc2)cc1 (stereo unspecified),0,?,?,0,0,0
CSc1ccc(CCNC(=O)CN2C(=O)COc3ccc(S(=O)(=O)N4CCCCCC4)cc32)cc1,-,0,?,-,0,?
Cc1c(C(=O)NCc2ccccc2)oc2ccc(S(=O)(=O)N3CCC4(CC3)OCCO4)cc12,?,?,?,0,0,?
COc1cc(NC(=O)c2sc3nc4n(c(=O)c3c2C)CCCCC4)cc(OC)c1OC,-,0,0,-,0,-
COc1ccc(S(=O)(=O)N2CCC(c3nnnn3-c3ccccc3)CC2)cc1OC,-,25.1µM,?,-,0,0
COC(=O)N[C@@H](c1cccc(C)c1)[C@]1(C(C)=O)CCCC1=O,-,-,-,-,-,0
CCCCCC1=CC2=C(C(=O)OC)C(c3ccccc3)NC(=O)N2CC1 (stereo unspecified),-,-,-,-,-,0
Cc1ccc(CSc2nc3ccncc3[nH]2)cc1,0,10µM,-,0,0,-
CC(C)Oc1cccc(C(=O)Nc2ccccc2N2CCOCC2)c1,?,0,0,0,0,0
Cc1ccc(NC(=O)CNc2cccc(S(=O)(=O)N3CCCC3)c2)cc1F,?,0,0,0,0,?
C#Cc1cccc(-n2nnc(C(=O)OC)c2-c2ccccc2)c1,0,?,0,0,-102,0
CCc1ccc(CNC(=O)CCCn2ccc3cc(S(=O)(=O)N4CCCC4)ccc32)cc1,-,0,?,-,-89,-
O=C(NCCN1CCN(c2ccccc2Cl)CC1)Nc1ccccc1,0,0,?,0,0,0
Fc1ccc(-c2nc3cnccn3c2NC2CCCC2)cc1,14.1µM,0,-,0,0,-
COc1ccc(-c2nc3cc(C)ccc3cc2CN(C(=O)c2ccc(C)s2)C2CC2)cc1OC,-,0,-,-,-,-
CCCCc1ccc(S(=O)(=O)NCCc2ccncc2)cc1,11µM,0,?,0,-63,0
O=C(Oc1ccc2c(-c3ccccc3)cc(=O)oc2c1)c1cccs1,0,0,0,0,-67,0
SMILES,HCV inh,FMDV antiviral,LASV entry inh,SARS PLP yeast,HCMV inh,MARV entry inh
Cc1nn(C(=O)c2cccc(F)c2)c(C)c1S(=O)(=O)N1CCCCCC1,-,0,0,-,-91,-
CCc1c(C)sc2c1CCN(Cc1cccc(F)c1)C2c1ccccc1 (stereo unspecified),-,0,?,-,-78,-
Cc1ccc2cc(CN(Cc3ccco3)C(=O)c3cccs3)c(=O)[nH]c2c1,?,0,?,0,0,1.3µM
Fc1ccc(-c2noc3ncnc(NCCCN4CCN(c5ccccc5)CC4)c23)cc1,-,0,0,-,0,-
COC(=O)N/N=C/c1cn(Cc2ccc(Cl)cc2Cl)c2ccccc12,?,0,?,0,0,13µM
CC(=O)CSc1ccc(-c2nc3ccccc3[nH]2)cn1,?,0,?,0,0,6.31µM
COCCNC(=O)CSc1nc2cc3c(cc2c(=O)n1CCCC(=O)NCCc1ccc(OC)c(OC)c1)OCO3,0,0,?,0,0,0
COC(=O)c1cccnc1-n1c(=O)c2cccnc2n(Cc2cccc([N+](=O)[O-])c2)c1=O,0,0,-,0,-85.8,-
CCOC(=O)COc1ccc(CC)cc1C(=O)c1ccn2nc(-c3ccccc3)cc2n1,-,0,0,-,0,?
CN(C(=O)c1ccncc1)C1CCCN(Cc2ccccc2F)C1 (stereo unspecified),0,0,0,0,0,0
COc1ccc(CN2C(=O)C(CC(=O)NCCCCc3ccccc3)CC(C(=O)N(C(C)C)C(C)C)=C2C)cc1 (stereo unspecified),-,0,-,-,0,-
Cc1ccccc1Cc1c(C)nc2c(C(=O)N3CCN(Cc4ccc5c(c4)OCO5)CC3)cnn2c1C,14µM,?,0,-,?,0
Cc1cccc(NC(=S)NNC(=O)c2ccc(O)cc2O)c1C,0,0,0,0,-98.3,?
CCCN1C(C(=O)c2ccccc2)=C(OC(=O)c2ccc(C)cc2)c2ccccc2S1(=O)=O,-,0,?,-,-84.6,0
CCOC(=O)c1cnc(-n2nc(C)cc2C)nc1NCc1ccccc1,?,28µM,?,0,-73,?
Cc1cc(C(=O)C(=O)O)c(C)n1-c1ccc(Cl)cc1,0,0,0,0,0,0
CC/C(=N\Nc1ccccc1)c1c(O)n(C)c(=O)n(C)c1=O,0,?,0,0,0,0
Cc1cccc(-n2c(SCC(=O)N3CC(=O)Nc4ccccc43)nc3ccccc3c2=O)c1,0,0,?,0,-62.1,0
CCOc1ccc(-c2ncncc2-c2ccccc2OC)c(O)c1,0,0,0,0,0,?
COc1ccc2nc(NC(=O)c3ccc(F)cc3)sc2c1,0,0,0,0,0,?
COc1ccc2c(c1)Cc1sc(NC(=O)c3ccccc3)nc1-2,?,0,0,0,0,0
CN1CCN(C(=O)OCCOCCOC(=O)N2CCN(C)CC2)CC1,0,0,0,-,0,0
CC(C)(Oc1ccc(Cl)cc1)C(=O)Nc1ccc2oc(=O)ccc2c1,-,0,0,0,-65.7,0
Cc1cccc2cc(CN(Cc3ccco3)C(=O)c3cccs3)c(=O)[nH]c12,0,0,0,0,-99,0
COc1ccc(C2c3cc(OC)c(OC)cc3CC(=O)N2c2ccc(C)cc2)cc1 (stereo unspecified),-,0,?,-,0,0
O=C(CN1CCCCC1)Nc1ccc(S(=O)(=O)N2CCCCCC2)cc1,?,0,0,0,0,0
COc1ccc(/C=C2\SC(=S)N(CCC(=O)N(CCO)Cc3ccccc3)C2=O)cc1OC,?,?,-,0,-99,-
CC(C)(C)OC(=O)N/N=C/c1cc(N=Nc2ccccc2)ccc1O,32µM,?,?,0,0,?
CS(=O)(=O)NCCCNc1ccc(C(F)(F)F)cc1[N+](=O)[O-],0,0,-,0,0,-
COCCNC(=O)c1ccc(-n2c(-c3ccccc3)cc3c2CCCCC3)cc1,-,0,?,-,-99,-

# Assay outcomes (PubChem)
